Each structure is given as a SMILES string. Among all 1,500 compounds or so, about 1,300 (87%) were called active. So high a share suggests a set chosen from earlier hits. Only a sample is shown. Unmarked numbers belong to inactive results. Rule as the data show it: active = inhibition above about 9%; inactive = the rest.

A short description of this experiment: PG9 antibody small-molecule binding – biochemical, TR-FRET, confirmation (AID 651571). The following applies: at 6.7 µM, active compounds read high. A general note: In TR-FRET formats the signal depends on donor and acceptor labels being close together.
In general, inhibition refers to the relative decrease from the control value, in per cent. For `Cc1nc2cc(NC(=O)CSc3nc4c(C)cccc4cc3C#N)ccc2s1`, the inhibition was 46.4% (active).
The value for `O=C(O)CCCCCNc1ncnc2ccc(Br)cc12` was 28.1% (active); that for `CCc1ccc(NC(=O)CSc2nnc(-c3cnccn3)n2Cc2ccco2)cc1` was 22.4% (active); that for `N#Cc1ccccc1Sc1ccccc1C(=O)OCC(=O)NC1CCCCC1` was 27.3% (active).
The value for `Cc1ccc(-n2ncc3c(=O)n(-c4ccc(C)c(C)c4)c(-c4ccco4)nc32)cc1` was 8.17%; that for `O=C(N=C1SC2CS(=O)(=O)CC2N1Cc1ccccc1)c1ccccc1` (stereo not drawn) was 34.1% (active).
The value for `Cc1cccc(Nc2nc3c(S(=O)(=O)c4ccccc4)nnn3c3ccccc23)c1C` was 41.2% (active); that for `CCCCNC(=O)CSc1nc2n[nH]c(C)c2c(=N)n1-c1cccc(Cl)c1C` was 38.3% (active).
Take `COc1cccc(NS(=O)(=O)c2ccc3[nH]cc(C(=O)NCCCOC(C)C)c(=O)c3c2)c1`: the inhibition is 18.6% (active).
Take `CCCc1nc(SCC(=O)Nc2ccc(S(=O)(=O)N(C)C)cc2)c2ccccc2n1`: the inhibition is 34.5% (active).
The figure for `COc1ccc(CC(=O)Nc2ccc(-c3nnc(-c4ccccc4)o3)cc2)cc1` is 18.3% (active); for `N#Cc1c(-c2cccs2)nc(SCC(=O)c2ccc(Br)cc2)[nH]c1=O` it is 29.8% (active).
The value for `COc1cccc(-n2c(SCC(=O)c3c[nH]c4ccccc34)nc3ccccc3c2=O)c1` was 27% (active); that for `CC(C)OCCCNC(=O)c1cc(Sc2ccc(F)cc2)nc2ccccc12` was 25.9% (active); that for `C=CCn1c(=NC(=O)c2cccs2)sc2cc(NC(C)=O)ccc21` was 9.74% (active).
The figure for `S=c1[nH]c2ccccc2c2ccccc12` is 14.6% (active).
For `COc1ccc(-c2c(C)nn3c(N4CCC(C(=O)N5CCCCC5)CC4)cc(C)nc23)cc1OC`, the inhibition is 13.9% (active).
The value for `Cc1cc(C)cc(NC(=O)C2CCCN(S(=O)(=O)c3ccc4[nH]c(=O)ccc4c3)C2)c1` (stereo not drawn) was 23.8% (active); that for `CC(=O)c1sc2nc(SCC(=O)N3CCCCC3)[nH]c(=O)c2c1C` was 25.6% (active); that for `COc1ccc(Cl)cc1NC(=O)Cn1nc(-c2ccc(C)cc2)n(C)c1=S` was 12.2% (active).
Regarding `O=C(C1=C(O)C(=O)N(Cc2ccccc2)C1c1ccco1)c1ccco1` (stereo not drawn), the inhibition is 31.8% (active).
Turning to `CC(=O)c1cc(C#N)c(SCC(=O)Nc2nccs2)nc1C`, the inhibition was 27.5% (active).
The value for `Cc1cc(Br)ccc1NC(=O)c1sc2ncn(CC(=O)N3CCN(c4ccccn4)CC3)c(=O)c2c1C` was 5.44%; that for `Cc1ccc(-n2c(SCC(=O)NCCC3=CCCCC3)nc3n[nH]c(C)c3c2=N)cc1Cl` was 22.1% (active); that for `CCOc1ccc2cc(C#N)c(SCC(=O)OC)nc2c1` was 48.4% (active).
Regarding `CCOC(=O)c1c(C)[nH]c(C(=O)OCC(=O)c2ccc(OC)cc2OC)c1C`, the inhibition is 45.1% (active).
The figure for `Cc1cc2c(cc1C)N1C(=O)c3cc4ccccc4cc3NC(=O)C1C(=O)N2` (stereo not drawn) is 12.3% (active).
The value for `COC(=O)c1ccc(NC(=S)Nc2cccc(C)n2)cc1` was 11% (active); that for `COc1ccc(-c2csc(NC(=O)c3ccc(N4C(=O)CCC4=O)cc3)n2)cc1OC` was 15.2% (active); that for `Fc1cc(F)c2nc(Nc3nc4c(F)cccc4s3)sc2c1` was 9.6% (active).
The figure for `N#Cc1c(N)nc2c3c(sc(=N)c2c1N)NC(=O)CC3c1ccccc1Cl` (stereo not drawn) is 24.9% (active); for `C=CCn1c(=NC(=O)c2ccc(S(=O)(=O)N3CCCC3)cc2)sc2cc(NC(C)=O)ccc21` it is 29.4% (active).
As to `Cc1nc2nc(SCC(=O)c3ccccc3)[nH]c2cc1Br`, the inhibition was 28.4% (active).
The figure for `CCCOc1ccc(C2C(C(=O)c3ccc(C)o3)=C(O)C(=O)N2CCCn2ccnc2)cc1` (stereo not drawn) is 53% (active); for `O=C(O)CCC(=O)Nc1nc2ccc([N+](=O)[O-])cc2s1` it is 5.06%.
The figure for `Cc1nc(-c2ccccc2)sc1-c1nc(-c2ccccc2)ncc1S(=O)(=O)c1ccccc1` is 8.54%; for `O=C1COc2ccc(C(=O)COC(=O)c3ccccc3Cl)cc2N1` it is 24.8% (active).
The value for `C=CCOc1cccc(C2C(C(=O)c3ccc(C)o3)=C(O)C(=O)N2CCCn2ccnc2)c1` (stereo not drawn) was 19.4% (active).
For `CCn1nnc2cc(C(=O)Nc3ccc(C(=O)OC(C)C)cc3)ccc21`, the inhibition is 25.6% (active).
`CCOc1cc2ccccc2cc1C(=O)Nc1ccccn1`: the inhibition is 12.1% (active).
The figure for `CCn1c(SCC(=O)Nc2cccc(F)c2)nnc1-c1cc2cc(Br)ccc2o1` is 40.1% (active).
The value for `CC(=O)c1sc(NC(=O)CCCOc2ccccc2C)nc1C` was 18.4% (active); that for `COc1ccc(CCNC(=O)CSc2nc(-c3ccc(OC)c(OC)c3)ccc2C#N)cc1` was 26% (active); that for `O=C(Nc1cccc(S(=O)(=O)Nc2ccc(Cl)cc2)c1)c1ccc2c(c1)OCCO2` was 23.1% (active).
The figure for `COc1ccc(-n2nnnc2-c2nc3ccccc3s2)cc1` is 30.8% (active).
As for `O=C(Nc1c(Br)cc2c(c1Br)Cc1cc([N+](=O)[O-])ccc1-2)C(Cl)Cl`, the inhibition was 51.1% (active).
The value for `Cc1c(-c2ccccc2)nc(N)c(C#N)c1-c1cccs1` was 18.6% (active).
The figure for `COC(=O)C1=C(C)N(Cc2ccccc2C(F)(F)F)C(=NCc2ccc(OC)cc2)NC1c1cccc(C(F)(F)F)c1` (stereo not drawn) is 6.91%; for `Cc1ccc(-c2cc(C(=O)NCc3cn(C)nc3C)c3cc(Br)ccc3n2)cc1` it is 18.5% (active).
Consider `O=C1C(=O)N(CCN2CCOCC2)C(c2cccc(Cl)c2)/C1=C(/O)c1ccc2c(c1)OCO2` (stereo not drawn), for which the inhibition was 26.7% (active).
`O=C(COC(=O)c1ccc2c(c1)OCCO2)NCc1ccccc1Cl`: the inhibition is 29.8% (active).
The value for `COCCNC(=O)c1cc2c(Br)ccc(Br)c2nc1N` was 16.4% (active).
In the case of `CCOc1ccc(C(=O)COC(=O)c2ccc(-n3cnnn3)cc2)cc1`, the inhibition was 27.8% (active).
Consider `CCOc1cccc(NC(=O)Cn2nc(-c3ccc4c(c3)OCCO4)ccc2=O)c1`, for which the inhibition was 14.5% (active).
The value for `Cn1c(=S)sc2ccc3ccccc3c21` was 11.9% (active).
The value for `COc1cccc(-c2ccc(C#N)c(SCC(=O)NCCc3ccc(Cl)cc3)n2)c1` was 7.22%.
The figure for `N#Cc1ccccc1NC(=O)c1cccc(COc2ccc(Cl)cc2Cl)c1` is 15.1% (active); for `CC1(C)Cc2ccccc2-c2[nH]c(=S)[nH]c(=O)c21` it is 9.89% (active).
Turning to `O=C(Oc1ccccc1)Oc1ccc2c(c1)oc(=O)c1ccccc12`, the inhibition was 46.9% (active).
The figure for `COCCCNc1nc2c(-c3cccc(C)c3)nnn2c2ccc(Cl)cc12` is 19.2% (active); for `O=C(Nc1nnc(-c2ccccc2F)s1)c1ccccc1F` it is 38.5% (active).
The value for `N#C/C=C1\Sc2ccccc2C(=O)N1CC(=O)N1CCN(S(=O)(=O)c2ccccc2)CC1` was 22.1% (active).
The value for `O=C(NCc1ccc(Cl)cc1)c1cc2c(nc3sccn32)s1` was 17.8% (active).

(Values after PubChem BioAssay AID651571 (The Scripps Research Institute Molecular Screening Center, 2012).)
